PubChem BioAssay (Tox21)
Results filed as inconclusive are left out. Activity calls are given as the source filed them. Unless noted, calls come from the whole dose curve; as a rule, active = well fitted curve in the direction sought with a large enough effect in the repeat runs; inconclusive = weak or mixed curves; inactive = no such curve, though single readings can be large; an effect the other way counts as inactive or inconclusive.

Tests used:
[1] = qHTS assay for small molecules that induce genotoxicity in human embryonic kidney cells expressing luciferase-tagged ATAD5 (AID 651632); conditions: HEK293T ATAD5-luciferase induction, 16 h; series mostly up to 83.3 µM; note: nearly all actives have a fitted effect of over 15% in size
Summary of the method: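 Luminescence read-out: after 16 hr compound exposure at 37C, ATAD5-luciferase HEK293T cells received Amplite, 30 min RT, then CCD imaging. A rise in signal marks genotoxic stress.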

[2] = qHTS assay for small molecule agonists of the p53 signaling pathway - cell viability (AID 651633; calls by dose curve; note: nearly all actives have a fitted effect of over 30% in size; note: potency is the fitted concentration of half-maximal effect); conditions: p53RE-bla HCT-116 viability, ATP luminescence, 16 h; series mostly up to 83.3 µM
Summary of the method: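 Viability counter-read: CellTiter-Glo luminescence (30 min, room temperature) in the same p53RE-bla plates. These plates had been exposed to compounds for 16 h at 37 C.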

[3] = qHTS assay to test for compound auto fluorescence at 590 nm (red) in HepG2 cells (AID 720674); conditions: HepG2 autofluorescence, red 540/590 nm, 1 h; series mostly up to 91.3 µM
Summary of the method: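 1 hr compound incubation on HepG2 cells, 37 C, 5% CO2; plate read ex 540 nm / em 590 nm; intensities reported as Rose Bengal sodium equivalents.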

[4] = qHTS assay to test for compound auto fluorescence at 535 nm (green) in HepG2 cells (AID 720675); conditions: green autofluorescence 485/535 nm, 1 h; series mostly up to 91.3 µM
[5] = qHTS assay to test for compound auto fluorescence at 460 nm (blue) in HEK293 cells (AID 720678); conditions: blue autofluorescence 405/460 nm; series mostly up to 91.3 µM
Summary of the method: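 HEK293 cells (2,000 per well, medium with 10% dialyzed FBS) attached for 4-5 hr at 37C, then received compound and stood overnight at 37C, 5% CO2. Blue fluorescence was read at Ex/Em 405/460 nm and expressed relative to triamterene.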

[6] = qHTS assay to test for compound auto fluorescence at 590 nm (red) in HEK293 cells (AID 720679); conditions: red autofluorescence 540/590 nm; series mostly up to 91.3 µM
Summary of the method: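 HEK293 cells (2,000/well, medium with 10% dialyzed FBS) attached for 4-5 hr at 37C, received 23 nL compound and were incubated overnight at 37C, 5% CO2. Red fluorescence was then read at 540/590nm Ex/Em, referenced to Rose Bengal sodium.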

[7] = qHTS assay to test for compound auto fluorescence at 535 nm (green) in HEK293 cells (AID 720680); conditions: green autofluorescence 485/535 nm; series mostly up to 91.3 µM
[8] = qHTS assay to test for compound auto fluorescence at 460 nm (blue) in HEK293 cell free culture (AID 720681); conditions: cell-free medium, autofluorescence 405/460 nm (blue); series mostly up to 91.3 µM
Summary of the method: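 Blue fluorescence (Ex 405/Em 460 nm, triamterene-equivalent) was read immediately after pin transfer of compound or DMSO into medium (DMEM, 10% FBS) without cells.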

[9] = qHTS assay to test for compound auto fluorescence at 535 nm (green) in HEK293 cell free culture (AID 720682); conditions: cell-free medium, green autofluorescence 485/535 nm, active compounds read high; series mostly up to 91.3 µM
Summary of the method: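 Read-out: 485/535 nm fluorescence intensity, calibrated against fluorescein. Medium only (DMEM + 10% FBS, no cells); test compound or DMSO vehicle added by pintool before plate reading.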

[10] = qHTS assay to test for compound auto fluorescence at 590 nm (red) in HEK293 cell free culture (AID 720683); conditions: cell-free medium autofluorescence, Ex540/Em590 red; series mostly up to 91.3 µM
Summary of the method: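 Red-channel autofluorescence of compounds in culture medium (DMEM, 10% FBS), no cells, measured at 540/590 nm. Rose Bengal sodium is the reference fluorophore for equivalence.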

[11] = qHTS assay to test for compound auto fluorescence at 590 nm (red) in HepG2 cell free culture (AID 720684); conditions: cell-free medium autofluorescence, red 540/590 nm; series mostly up to 91.3 µM
Summary of the method: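 No cells present: MEM + 10% FBS only. Compound pinned in, red label read (540/590 nm). Activity = fluorescence equivalent to Rose Bengal sodium.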

[12] = qHTS assay to test for compound auto fluorescence at 460 nm (blue) in HepG2 cell free culture (AID 720685); conditions: Cell-free culture medium, blue autofluorescence 405/460 nm; series mostly up to 91.3 µM
Summary of the method: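 Cell-free plates of MEM plus 10% FBS received 23 nL compound or DMSO vehicle; blue-channel (405/460 nm) intensity scored against triamterene as reference fluorophore.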

[13] = qHTS assay to test for compound auto fluorescence at 535 nm (green) in HepG2 cell free culture (AID 720686); conditions: Cell-free medium, green autofluorescence 485/535 nm; series mostly up to 91.3 µM
[14] = qHTS assay to test for compound auto fluorescence at 460 nm (blue) in HepG2 cells (AID 720687); conditions: autofluorescence 405/460 nm, 1 h; series mostly up to 91.3 µM
Summary of the method: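 Blue-channel autofluorescence (Ex/Em 405/460 nm, triamterene-equivalent) was measured after 1 hr compound exposure at 37 C, 5% CO2. Cells were HepG2, plated overnight at 37 C in MEM plus 10% FBS.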

[15] = target: Glucocorticoid receptor (Homo sapiens) (UniProt P04150); assay: qHTS assay to identify small molecule agonists of the glucocorticoid receptor (GR) signaling pathway (AID 720691; active = well fitted activation curve with a large enough effect in the signal ratio in the repeat runs, not every such curve was filed as active; the % refers to the signal ratio); conditions: GR-bla HeLa, beta-lactamase reporter ratio, 18 h; series mostly up to 62.4 µM
Summary of the method: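 HeLa GR-bla reporter line; cells pre-incubated 4 h, compound in DMSO 18 h at 37 C; LiveBLAzer B/G FRET substrate 2 h RT; fluorescence intensity read-out.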

[16] = target: Glucocorticoid receptor (Homo sapiens) (UniProt P04150); assay: qHTS assay to identify small molecule antagonists of the glucocorticoid receptor (GR) signaling pathway (AID 720692; active = well fitted inhibition curve with a large enough effect in the signal ratio in the repeat runs, not every such curve was filed as active; the % refers to the signal ratio); conditions: GR-bla HeLa, beta-lactamase FRET ratio, dexamethasone-stimulated, 18 h; series mostly up to 58.5 µM
Summary of the method: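 Read-out: beta-lactamase FRET substrate fluorescence, 2 h at room temperature, in HeLa cells stably carrying a GRE-driven bla reporter. Compounds were co-incubated with 5 nM dexamethasone agonist (final) for 18 h at 37 C.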

[17] = qHTS assay for small molecules that induce genotoxicity in human embryonic kidney cells expressing luciferase-tagged ATAD5 - cell viability (AID 651634; calls by dose curve; note: nearly all actives have a fitted effect of over 25% in size); conditions: HEK293T ATAD5-luc cells viability, CellTiter-Fluor, 15.5 h; series mostly up to 83.3 µM
Summary of the method: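 HEK293T ATAD5-luc cells, 2,000/well; compound 15.5 hr, 37C/5% CO2; CellTiter-Fluor 30 min, 37C; fluorescence read.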

[18] = qHTS assay for small molecule disruptors of the mitochondrial membrane potential - cell viability (AID 720634; calls by dose curve;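 note: human HepG2 liver cancer cells; nearly all actives have a fitted effect of over 20% in size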); conditions: HepG2 viability, ATP luminescence (CellTiter-Glo), 1 h; series mostly up to 83.2 µM
Summary of the method: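 Luminescence from CellTiter-Glo (ATP content) gave viability in HepG2 cells, read in the same wells as the MMP dye assay after 1 hr compound exposure at 37 C.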

[19] = qHTS assay for small molecule disruptors of the mitochondrial membrane potential (AID 720635); conditions: HepG2 mitochondrial membrane potential, Mito-MPS dye ratio; series mostly up to 83.2 µM; note: potency is the fitted concentration of half-maximal effect
Summary of the method: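 Mitochondrial membrane potential tracked with Mito-MPS dye, red aggregates (ex 540/em 590 nm) against green monomers (ex 490/em 535 nm). Compound treatment 1 hr at 37C, dye 30 min in HepG2.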

Measured: Potency

Glucocorticoid receptor (Homo sapiens), sequence (P04150 whole entry, looked up): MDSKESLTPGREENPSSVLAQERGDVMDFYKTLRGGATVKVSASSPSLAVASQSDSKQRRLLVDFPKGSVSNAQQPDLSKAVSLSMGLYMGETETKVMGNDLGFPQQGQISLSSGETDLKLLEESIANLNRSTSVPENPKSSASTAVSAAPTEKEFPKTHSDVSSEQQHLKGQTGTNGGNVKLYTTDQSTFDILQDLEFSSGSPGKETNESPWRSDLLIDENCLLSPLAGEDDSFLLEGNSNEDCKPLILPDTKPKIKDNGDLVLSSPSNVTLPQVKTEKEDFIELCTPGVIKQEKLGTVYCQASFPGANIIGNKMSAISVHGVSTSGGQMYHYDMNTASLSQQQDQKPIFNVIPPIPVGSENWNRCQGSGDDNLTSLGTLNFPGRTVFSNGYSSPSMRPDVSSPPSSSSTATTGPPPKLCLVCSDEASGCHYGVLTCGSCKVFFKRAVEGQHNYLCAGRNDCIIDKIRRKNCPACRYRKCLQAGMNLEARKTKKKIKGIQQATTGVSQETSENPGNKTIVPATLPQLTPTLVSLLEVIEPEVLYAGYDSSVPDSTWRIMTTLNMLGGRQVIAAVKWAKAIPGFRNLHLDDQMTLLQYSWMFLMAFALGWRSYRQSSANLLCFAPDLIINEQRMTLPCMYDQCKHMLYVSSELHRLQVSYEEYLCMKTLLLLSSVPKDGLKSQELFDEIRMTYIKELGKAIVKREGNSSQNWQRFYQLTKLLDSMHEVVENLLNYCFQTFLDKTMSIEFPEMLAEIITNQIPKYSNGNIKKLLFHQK

O=C(O)C(F)(F)C(F)(F)C(F)(F)C(F)(F)C(F)(F)C(F)(F)C(F)(F)C(F)(F)F
inactive: [1] | [3] | [4] | [5] | [6] | [7] | [8] | [9] | [10] | [11] | [12] | [13] | [14] | [15] | [16]
active: [2] 61.1 µM

O=C(N[C@H]1CN2CCC1CC2)c1ccc2c(c1)OCCO2
inactive: [1] | [17] | [18] | [19] | [3] | [4] | [5] | [6] | [7] | [8] | [9] | [10] | [11] | [12] | [13] | [15] | [16]

NP(N)(=O)NC(=O)c1ccc(F)cc1
inactive: [1] | [17] | [18] | [3] | [4] | [5] | [6] | [7] | [8] | [9] | [10] | [11] | [12] | [13] | [14] | [15] | [16]

C[C@]12C=CC3=C4CCC(=O)C=C4CC[C@H]3[C@@H]1CC[C@@H]2O
inactive: [1] | [17] | [18] | [3] | [4] | [6] | [7] | [9] | [10] | [11] | [13]

CCCCCCCCP(=O)(O)O
inactive: [1] | [2] | [18] | [19] | [3] | [4] | [5] | [6] | [7] | [8] | [9] | [10] | [11] | [12] | [13] | [14] | [15] | [16]

CN(C1CCCCC1)C1CCCCC1
inactive: [1] | [17] | [18] | [19] | [3] | [4] | [5] | [6] | [7] | [9] | [10] | [13] | [14] | [15] | [16]

CN1CC[C@]23c4c5ccc(O)c4O[C@H]2[C@@H](O)C=C[C@H]3[C@H]1C5
inactive: [1] | [18] | [19] | [3] | [4] | [6] | [7] | [8] | [9] | [10] | [11] | [12] | [13] | [14] | [15] | [16]

C=CCOCC1CO1 (stereo not given)
inactive: [1] | [2] | [17] | [3] | [4] | [5] | [6] | [7] | [8] | [9] | [10] | [11] | [13] | [15]

O=S(=O)(c1ccccc1)c1ccccc1
inactive: [1] | [17] | [18] | [3] | [4] | [5] | [6] | [7] | [8] | [9] | [10] | [11] | [12] | [13] | [14]

N#CC(C#N)=C(C#N)C#N
inactive: [1] | [2] | [17] | [18] | [3] | [4] | [5] | [6] | [7] | [9] | [10] | [13] | [14] | [15] | [16]

Oc1cccc(Cl)c1
inactive: [1] | [2] | [18] | [3] | [4] | [5] | [6] | [7] | [8] | [9] | [10] | [11] | [12] | [13] | [14] | [15] | [16]
active: [19] 53.8 µM

CCC(C)(C)O
inactive: [1] | [17] | [18] | [3] | [4] | [5] | [6] | [7] | [8] | [9] | [10] | [11] | [14] | [15]

CCc1ccccc1N
inactive: [1] | [2] | [17] | [18] | [3] | [4] | [6] | [7] | [9] | [10] | [12] | [13] | [14] | [15]

COCc1cnc(C2=NC(C)(C(C)C)C(=O)N2)c(C(=O)O)c1 (stereo not given)
inactive: [1] | [18] | [3] | [4] | [5] | [6] | [7] | [8] | [9] | [10] | [11] | [12] | [15] | [16]

Cc1ccccc1
inactive: [1] | [17] | [18] | [19] | [15] | [16]
